# Results from ChEMBL document CHEMBL4513216, “Probing the Open Global Health Chemical Diversity Library for Multistage-Active Starting Points for Next-Generation Antimalarials” (ACS Infect Dis, 2020).
# The whole screen tested about 68,000 compounds, of which about 2,700 (4%) showed an effect of 50% or more. This is one part of a sample in which strong results are shown more often than they occur.
# Test system: Plasmodium berghei
# Assay: Screen against P. berghei liver stage (PbLuc), transformed with Luciferase, at 2uM
# Type: functional, HepG2
# Settings: tested at 2 uM
row,SMILES,INHIBITION [%]
1,Cn1ccc2c(C(=O)N3CCN(C(=O)C4CCCC4)CC3)cccc21,16.64
2,Cc1nc(-c2ccccc2C)n(CC(=O)NC2CCCC2)n1,31.57
3,Cc1nc2c(c(NCC(c3cccnc3)N3CCOCC3)n1)CCNC2 (stereo not given),-10.09
4,CC(=O)N1C[C@@H](c2ccsc2)[C@@H]2CN(Cc3ccccc3Cl)CC[C@@H]21,-27.6
5,c1ccc(C(c2ccccc2)N2CCN(CCn3cncn3)CC2)cc1,35.54
6,CN(C)c1cc2c(nn1)CCN(C(=O)c1cc3c(s1)CCC3)C2,-7.96
7,O=C(NCC1CC1)[C@H]1C[C@@H]2CCN(CCc3ccccc3)C[C@H]2O1,25.4
8,O=C(C1CCCO1)N1CCC2(CC1)COCCN(Cc1cccnc1)C2 (stereo not given),55.49
9,Cc1ccc(C(=O)NCC(O)c2cccc(F)c2)c(=O)[nH]1 (stereo not given),-7.13
10,Cc1cccc(N2CCN(C(=O)NC(C)c3nncn3C)CC2)c1C (stereo not given),38.76
11,Cc1cnc(N2CC(C(=O)N3CCOCC3)C3(CCOCC3)C2)nc1 (stereo not given),65.04
12,CC(O)c1cccc(Nc2nc(NCCO)c3ccccc3n2)c1 (stereo not given),60.26
13,O=C(Cn1cccc2cc(-c3ccc(F)cc3)nc1-2)N1CCC(O)CC1,92.28
14,Cc1ccc(N(Cc2ccco2)C(=O)Cc2cc(=O)n(C)[nH]2)cc1,-12.06
15,Cc1nn(C)c2nc(C3CC3)c(Cl)c(C(=O)O)c12,52.23
16,COc1ccnc(N2CCN(C(=O)CN3CCOCC3)CC2)n1,-19.35
17,COc1ccc(CNC(C)c2cccc(Br)c2)c(OC)c1OC (stereo not given),0.8
18,CN(C)c1cc(C(=O)NCC2(c3ccc(F)cc3)CC2)ccn1,87.73
19,CC(C)N1CCc2c(CN(C)Cc3ccco3)cncc2C1,16.48
20,CCc1nnc(Nc2cccc(C3CCN(CC4CC4)CC3)n2)s1,20.71
21,CC(=O)N1CCC(c2cnc(-c3c(C)nn(C)c3C)cn2)CC1,34.06
22,Cc1cccc(CN2C(=O)C[C@H]3[C@@H]2CCN3CC2CC2)n1,3.86
23,COc1ncccc1CN1C[C@@H]2OCCN(CCN(C)C)[C@@H]2C1,22.18
24,COc1ccc(CNC(=O)C(NC(=O)Cc2ccccc2)C(C)C)cn1 (stereo not given),-129.64
25,Cc1cc(=O)c2cc(F)ccc2n1CC(=O)O,-30.92
26,O=C(Cn1cccnc1=O)NCc1cccnc1OCC(F)(F)F,3.95
27,COc1ccccc1CCNC(=O)N1CCCC(c2nncn2C)C1 (stereo not given),18.59
28,O=C(N1CCCC1)N1CCN(CC2CC2)c2ncccc2C1,-3.08
29,C1CC(N2Cc3nnn(CC4CC4)c3C(COCC3CC3)C2)C1 (stereo not given),10.71
30,CCC[C@@H]1CN(C(=O)c2c(F)ccc(C)c2Cl)C[C@H]1C(=O)O,2.3
